Measured values from PubChem BioAssay (NCI).
This is part of a sample that, as a whole, favours compounds with a hit. Of some 79,000 tested, about 15% had one in any assay. Cut-off read from the data, not from the text of the source: active = growth inhibition above about 70%; inactive = the rest.

Tests used:
[1] = NCI Yeast Anticancer Drug Screen. Data for the rad50 strain (AID 155);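 note: 0% = growth of vehicle-only cultures of the same strain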; conditions: S. cerevisiae rad50 strain growth inhibition; at 50.0 µM; hits give high values
Procedure, shortened: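 Genetically altered yeast (DNA repair pathway); compound treatment; growth inhibition vs vehicle ctrl.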

[2] = NCI Yeast Anticancer Drug Screen. Data for the mec2-1 strain (AID 157); conditions: S. cerevisiae mec2-1 strain, at 50.0 µM, hits give high values
Procedure, shortened: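 Cells of the genetically defined mec2-1 yeast strain are incubated with test compound. Inhibition of growth is calculated against vehicle-treated controls.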

[3] = NCI Yeast Anticancer Drug Screen. Data for the sgs1 mgt1 strain (AID 161);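 note: 0% = growth of cultures given vehicle only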; conditions: S. cerevisiae sgs1 mgt1 strain, at 50.0 µM, hits give high values
Procedure, shortened: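 Genetically altered yeast, compound exposure, growth inhibition relative to vehicle.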

[4] = NCI Yeast Anticancer Drug Screen. Data for the cln2 rad14 strain (AID 165);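 note: 0% = growth equal to vehicle treated cultures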; conditions: S. cerevisiae cln2 rad14 strain, at 50.0 µM, hits give high values
Procedure, shortened: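 The screen exposed genetically defined yeast (cln2 rad14) to test compounds and scored growth inhibition relative to vehicle-treated controls.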

[5] = NCI Yeast Anticancer Drug Screen. Data for the bub3 strain (AID 167); conditions: S. cerevisiae bub3 mutant strain, at 50.0 µM, hits give high values
Procedure, shortened: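 Yeast carrying a defined mutation is treated with each compound, and growth is compared with that of vehicle-exposed cells to give inhibition.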

[6] = NCI Yeast Anticancer Drug Screen. Data for the mlh1 rad18 strain (AID 175); conditions: S. cerevisiae mlh1 rad18 strain growth inhibition; at 50.0 µM; hits give high values
Procedure, shortened: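 Compound-treated yeast growth, normalised to vehicle controls. Strain bears defined DNA repair mutations.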

Measured: growth inhibition

Cc1cccc(C(=O)OCCBr)c1
inactive: [1] 27.1% | [2] 3.95% | [3] 13.7% | [4] -28.4% | [5] 9.9% | [6] 10.9%

CN(C)CCC1(C#N)CCCCC1
inactive: [1] 5.3% | [2] 23.3% | [3] 10.4% | [4] -19.3% | [5] 12.4% | [6] 1.65%

CCCCS/C=C\C(=O)OCC
inactive: [1] 18.9% | [2] -22.8% | [3] -8.5% | [4] -44% | [5] 0.15% | [6] -15.4%

CCOC(=O)/C(=C\c1cc(OC)ccc1OC)P(=O)(OCC)OCC
inactive: [1] 39.2% | [2] 25.9% | [3] 18.4% | [4] 21.9% | [5] 7.6% | [6] 16.8%

Cn1cnnc1Sc1c([N+](=O)[O-])nc(-c2ccc([N+](=O)[O-])cc2)n1C
inactive: [1] -3.5% | [2] 3.15% | [3] 10.1% | [4] 35.1% | [5] 11.6% | [6] 8.95%

IC1CCC2OC1CCC2I (stereo not given)
inactive: [1] 2.8% | [2] 1.75% | [3] -3.85% | [4] -8.35% | [5] -5.05% | [6] 11.8%

O=C1CCCc2ccc([N+](=O)[O-])cc21
inactive: [1] -3.35% | [2] -54.7% | [3] -17.2% | [4] 18.6% | [5] -11.8% | [6] 23.1%

Cc1ccc(C(=O)Cc2ccccc2)cc1
inactive: [1] 8.05% | [2] 6.15% | [3] 4.85% | [4] 1.25% | [5] -1.85% | [6] 1.05%

NC(Cc1ccc(S(=O)(=O)O)cc1)C(=O)NC(CCCCNC(=O)NCCCCC(NC(=O)C(N)Cc1ccc(S(=O)(=O)O)cc1)C(=O)NC(Cc1ccc(S(=O)(=O)O)cc1)C(=O)O)C(=O)NC(Cc1ccc(S(=O)(=O)O)cc1)C(=O)O (stereo not given)
inactive: [1] -11.7% | [2] -3.8% | [3] 8.45% | [4] -8.65% | [5] 22.6% | [6] 14.2%

CN(C)Cc1[nH]c2ccccc2c1C(=O)c1ccccc1
inactive: [1] -4.55% | [2] -8.85% | [3] -12.2% | [4] -18.7% | [5] -25.5% | [6] -25.6%

Cc1ccc(S(=O)(=O)Nc2nc3ccccc3c(=O)n2C2CCCCC2)cc1
inactive: [1] 27.2% | [2] 11.3% | [3] -43.2% | [4] 2.1% | [5] -19.5% | [6] -3.5%

CCC(/C=C\C(C)C1CCC2C3CC=C4CC(OS(=O)(=O)c5ccc(C)cc5)CCC4(C)C3CCC12C)C(C)C (stereo not given)
inactive: [1] -9.9% | [2] -3.95% | [3] -16.6% | [4] -5.6% | [5] 1.1% | [6] -32.1%

OC(C/C=N/N=C/CC(O)(C(F)(F)Cl)C(F)(F)Cl)(C(F)(F)Cl)C(F)(F)Cl
inactive: [1] 36% | [2] 28.3% | [3] 31.7% | [4] 35.2% | [5] 34.5% | [6] 34.1%

CC(=O)OCCOc1ccccc1Cl
inactive: [1] 2.75% | [2] -5.8% | [3] 3.25% | [4] -16.9% | [5] -23.1% | [6] -13.1%

Cc1cccc(N=C2NC(=O)C(CC(=O)Nc3ccc(Cl)cc3C)S2)c1 (stereo not given)
inactive: [1] 0.05% | [2] -1.9% | [3] 1.95% | [4] 3.55% | [5] 8.15% | [6] 3%

O=C(Nc1cc(-c2ccccc2)[nH]n1)c1ccccc1Cl
inactive: [1] 22.1% | [2] 16.6% | [3] 60.5% | [4] 31.2% | [5] 42.1% | [6] 28.3%

O=C1C2=C(c3ccccc31)C(c1ccc(Cl)cc1)N1C(=O)CCSC1=N2 (stereo not given)
inactive: [1] 24.7% | [2] 10.6% | [3] 1.9% | [4] 8.25% | [5] 27.1% | [6] 25.3%

Cc1ccc(NC(=O)c2ccc(Cl)cc2)cc1Cl
inactive: [1] 18.9% | [2] 1.35% | [3] 2.95% | [4] -9.65% | [5] 13.8% | [6] -2.3%

N#Cc1cn(C2OC(CO)C3OC32)c2ncnc(NC(=O)c3ccccc3)c12 (stereo not given)
inactive: [1] 28.9% | [2] 9.1% | [3] 14.7% | [4] 10.3% | [5] -4% | [6] 15.5%

CCOc1cn(C2CC(O)C(CO)O2)c(=O)[nH]c1=O (stereo not given)
inactive: [1] -1.35% | [2] 7.75% | [3] -6.95% | [4] -10.9% | [5] -16.2% | [6] 23.6%
